Among all 320,000 compounds or so, about 7,600 (2.4%) were called active. Roughly 3% stayed inconclusive and do not appear here. Calls come from the whole dose curve; as a rule, active = well fitted activation curve with a large enough effect; inconclusive = small, poorly fitted or top-dose-only effect; inactive = no such curve, though single readings can be large or run the other way. The list comes from a sample in which actives are over-represented; it also holds similar structures and randomly drawn compounds. Where a call stands in place of a potency, no number is given.
Potency is the fitted concentration of half-maximal effect.

This test is described as follows: qHTS Assay for NPC1 Promoter Activators. Note: nearly all actives have a fitted effect of over 60% in size. As to conditions: Huh7 NPC1 promoter luciferase reporter, 24 h; series mostly up to 9.22 µM. An outline of the steps: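 Luminescence read-out of NPC1 promoter-driven luciferase in stably transfected Huh7 cells; compounds delivered in DMSO and left 24 h at 37C, 5% CO2, qHTS titration format.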
For orientation: In qHTS, concentration-response curves come from the screen itself.
On to `O=C(COC(=O)C1CC2CCCC(C1)C2=O)NC(=O)c1ccccc1` (stereo not drawn), for which the Potency entry is “inactive”.

For the molecule `CN(Cc1cccs1)C(=O)CN1C(=O)c2ccccc2S1(=O)=O`, the Potency result was “inactive”.

For `COc1cccc(NC(=O)COC(=O)/C=C/c2ccco2)c1`, the Potency result is “inactive”.

As for `COc1cc(OC)cc(C(=O)NNC(=O)CCOc2ccccc2OC)c1`, the Potency result was “inactive”.

On to `CC(C)Sc1ncnc2c1cnn2-c1ccccc1`, for which the Potency was 3.55 µM (active).

`Cc1csc(NC(=O)C2CCN(S(=O)(=O)c3ccccc3)CC2)n1`: the Potency entry is “inactive”.

Consider `O=C(CCC(=O)c1ccccc1)NCc1cccc(C(F)(F)F)c1`, for which the Potency entry was “inactive”.

As to `COc1cc(C(C)=O)ccc1OC(C)C(=O)Nc1ccc(S(=O)(=O)N2CCCC2)cc1` (stereo not drawn), the Potency result was “inactive”.

In the case of `CCOC(=O)[C@@H]1[C@H]2COc3ccc(Br)cc3[C@H]2N2C(=O)N(c3ccc(Cl)cc3)C(=O)[C@@]12C`, the Potency result was “inactive”.

For the molecule `Cc1cc(C)nc(N2CCC(C(=O)Nc3ccc4c(c3)OCCO4)CC2)n1`, the Potency result is “inactive”.

With `COc1ccccc1OCC(=O)OCc1cc(-c2ccco2)on1`, the Potency result was “inactive”.

Regarding `CCCNC(=O)c1c(Cl)cnn1-c1ccc(C)cc1`, the Potency was 2.51 µM (active).

Turning to `Cc1cccc(NC(=O)Nc2ccc3c(c2)OCO3)n1`, the Potency was 1.78 µM (active).

With `Cc1cccc(NC(=O)/C=C/c2ccc3c(c2)OCO3)n1`, the Potency was 1.41 µM (active).

With `O=S(=O)(c1ccccc1)N(Cc1cccc(F)c1)c1ccccc1`, the Potency entry was “inactive”.

In the case of `O=c1c2ccccc2ccc2ccc(P(=O)(O)O)cc12`, the Potency entry was “inactive”.

In the case of `O=C(Nc1ccc(Cl)cn1)c1ccc2c(c1)OCCO2`, the Potency was 0.501 µM (active).

In the case of `COc1cccc(/C=C2\C=C(c3ccc(C)cc3)OC2=O)c1OC(C)=O`, the Potency result was “inactive”.

Consider `Clc1ccc(-n2nnnc2-c2cnc(-c3ccccn3)nc2-c2cccs2)cc1`, for which the Potency entry is “inactive”.

As for `O=C(OCC(=O)N1CCc2ccccc21)C1CCCN1S(=O)(=O)c1ccc(Cl)cc1` (stereo not drawn), the Potency entry is “inactive”.

Consider `COc1ccc(C(=O)COC(=O)c2ccc([N+](=O)[O-])s2)cc1OC`, for which the Potency entry was “inactive”.

Take `N#Cc1ccc(OCC(=O)NC(=O)NC2CCS(=O)(=O)C2)cc1` (stereo not drawn): the Potency entry is “inactive”.

Take `COc1ccc(CNC(=O)COc2ccccc2C(=O)c2cnn(-c3ccccc3)c2)cc1OC`: the Potency entry was “inactive”.

Turning to `CC(C)c1ccc(NC(=O)Cn2ncc3ccccc32)cc1`, the Potency is 0.891 µM (active).

`CCN(CC)C(=O)c1nc[nH]c1C(=O)N(C)Cc1ccccc1`: the Potency entry was “inactive”.

As to `Cc1ccsc1C(=O)NC1CCCCC1C` (stereo not drawn), the Potency result was “inactive”.

`COc1ccccc1CNC(=O)COC(=O)c1sc(C)nc1C`: the Potency entry was “inactive”.

Take `CN(C(=O)CSc1nnc(-c2ccc3c(c2)OCO3)o1)C1CCS(=O)(=O)C1` (stereo not drawn): the Potency result was “inactive”.

With `C/C(=N\NC(=O)c1ccc(NS(=O)(=O)c2cccs2)cc1)c1ccc2ccccc2c1`, the Potency entry was “inactive”.

Consider `COc1ccc(CN2C(=O)C(C)S/C2=N/N=C/c2ccco2)cc1` (stereo not drawn), for which the Potency is 3.16 µM (active).

With `CNS(=O)(=O)c1ccc(C(=O)NCC(=O)NCCc2ccc3c(c2)OCCO3)cc1`, the Potency result is “inactive”.

Consider `C/C(N)=C(/C#N)C(=O)COC(=O)CNS(=O)(=O)c1ccc(C)cc1`, for which the Potency entry is “inactive”.

Regarding `Cc1nc(C)c(C(=O)Nc2ccc(C)c(F)c2)o1`, the Potency result was “inactive”.

Consider `CCOc1ccc(OCC(=O)OC(C)C(=O)NC2CCCCC2C)cc1` (stereo not drawn), for which the Potency entry was “inactive”.

For the molecule `COc1ccc(NC(=O)CSc2nc3ccccc3c(=O)n2C)cc1`, the Potency entry is “inactive”.

Consider `Cc1cc(O)cc(O)c1C(=O)Cc1cnn(-c2ccccc2)c1`, for which the Potency result is “inactive”.

Turning to `CSCCNC(=O)c1ccc2nc(Cc3ccccc3F)oc2c1`, the Potency is 2.51 µM (active).

With `CCSc1ccccc1C(=O)Nc1ccc2c(c1)OCO2`, the Potency entry was “inactive”.

With `COC(=O)c1ccc(OC(=O)c2cnccn2)cc1`, the Potency entry is “inactive”.

In the case of `CC(C)N(C(=O)CN1CCN(S(=O)(=O)c2ccc(Br)s2)CC1)C(C)C`, the Potency result was “inactive”.

As for `O=C(O)C1CCN(C(=O)OCc2ccccc2)CC1`, the Potency was 2 µM (active).

Consider `Nc1ccc(Nc2cc(O)c3ncccc3c2)cc1`, for which the Potency entry is “inactive”.

In the case of `CC(=O)Nc1ccc(NC(=O)CSc2nnc(C3CC3)n2-c2ccccc2)cc1`, the Potency result was “inactive”.

With `Cc1cccc(C)c1OC(=O)CSc1nnc(-c2ccccc2)o1`, the Potency entry is “inactive”.

As for `O=C(CNC(=O)c1ccccc1)NCC(=O)OCC(=O)c1ccccc1`, the Potency result was “inactive”.

Turning to `COc1ccc(NC(=S)N2N=CCC2c2ccccc2)cc1` (stereo not drawn), the Potency was 1.41 µM (active).

`CN(C(=O)CSc1nnc(-c2ccc(C(C)(C)C)cc2)n1C)C1CCS(=O)(=O)C1` (stereo not drawn): the Potency entry is “inactive”.

For the molecule `Cc1ccc(-c2noc(CSc3nnc(-c4cccs4)n3C)n2)cc1`, the Potency entry was “inactive”.

`COc1ccccc1OCCOc1ccc(/C=N/n2cnnc2)cc1`: the Potency entry is “inactive”.

Consider `Cc1ccccc1Nc1nc(N)nc(CSc2nnc3ccccn23)n1`, for which the Potency result is “inactive”.

Take `COc1ccc(C(=O)/C=C/c2ccc(OC3CSC3)cc2)cc1`: the Potency entry was “inactive”.

In the case of `O=C(Nc1ccccc1)c1ccco1`, the Potency result was “inactive”.

For the molecule `O=C(Nc1cccc(C(=O)NC2CC2)c1)c1ccc(F)c(S(=O)(=O)N2CCOCC2)c1`, the Potency result is “inactive”.

For `CCc1noc(C)c1C(=O)Nc1nc2ccc(OC)cc2s1`, the Potency entry was “inactive”.

Consider `S=C(c1ccc(-c2ccccc2)o1)N1CCCCC1`, for which the Potency was 2.24 µM (active).

On to `Cc1nc(-c2ccc(NC(=O)c3cccs3)cc2)cs1`, for which the Potency is 0.355 µM (active).

Turning to `CC(=O)c1ccc(N2CCN(CC(O)c3ccccc3)CC2)cc1` (stereo not drawn), the Potency result was “inactive”.

As for `O=C(COC(=O)CNC(=O)c1ccccc1F)NCC(F)(F)F`, the Potency entry is “inactive”.

On to `CCc1c(C)nc2cc(-c3cccs3)[nH]n2c1=O`, for which the Potency entry is “inactive”.

Consider `COc1ccc(OC)c(/C=N/NC(=O)c2ccc[n+](CC(=O)c3ccccc3)c2)c1`, for which the Potency result was “inactive”.

Turning to `Cc1ccccc1-c1cc(C(=O)NCc2cccs2)n(CC2CC(c3cccnc3)=NO2)n1` (stereo not drawn), the Potency result is “inactive”.

As for `CCOc1nnc(C)c2c(C)n(-c3cccc(Cl)c3)nc12`, the Potency entry was “inactive”.

For the molecule `O=C(OCC(=O)N1CCCC1)c1ccc(Cl)nc1`, the Potency entry was “inactive”.

Regarding `CC(NC(=O)c1cccc(S(=O)(=O)N2CCc3ccccc3C2)c1)c1ccco1` (stereo not drawn), the Potency entry was “inactive”.

With `CC(NCC(=O)Nc1ccccc1C(=O)NC1CC1)c1ccccc1Cl` (stereo not drawn), the Potency entry is “inactive”.

On to `Cc1ccc(CNC(=O)CC(NC(=O)c2ccccc2)c2ccccc2)cc1` (stereo not drawn), for which the Potency entry is “inactive”.

Consider `Cc1nnc(C)n1/N=C/c1ccc(C(C)C)cc1`, for which the Potency result is “inactive”.

Consider `N#Cc1ccc(C2=CC(=O)C[C@H](c3ccc(Cl)cc3)C2)cc1`, for which the Potency result was “inactive”.

As to `O=C(COC(=O)c1c(Cl)cccc1Cl)Nc1cccc(S(=O)(=O)NC2=NCCCCC2)c1`, the Potency entry was “inactive”.

For `Nc1nnc(SCC(=O)NCC(=O)Nc2ccc(F)c(F)c2F)s1`, the Potency result was “inactive”.

`CCOC(=O)[C@H]1[C@H]2COc3ccc(C)cc3[C@@H]2N2C(=O)CN(Cc3ccc(F)cc3)C(=O)[C@@]12C`: the Potency result is “inactive”.

With `CC1(C)CC(=O)C=C(c2ccc(Cl)c(C(F)(F)F)c2)C1`, the Potency result was “inactive”.

Consider `O=C(NCc1ccccc1CN1CCCC1)c1cccc(S(=O)(=O)Nc2ccc(F)cc2)c1`, for which the Potency entry is “inactive”.

Regarding `O=c1c2ccccc2ncn1/N=C/c1ccccc1`, the Potency is 1 µM (active).

Take `O=C(Cn1c2[n+](c3ccc(C(F)(F)F)cc31)CCCCC2)Nc1c(F)cccc1F`: the Potency result was “inactive”.

As to `C=CCn1c(=O)c(C(=O)Nc2ncccc2O)c(O)c2ccccc21`, the Potency entry was “inactive”.

Regarding `O=C(COC(=O)c1cc(S(=O)(=O)N2CCOCC2)ccc1Cl)NCCc1ccccc1`, the Potency result is “inactive”.

Turning to `CN(CC(=O)NC1CCN(Cc2ccccc2)CC1)S(=O)(=O)c1ccc(Cl)s1`, the Potency result is “inactive”.

For the molecule `O=C(C1CC(=O)N(C2CCCC2)C1)N1CCN(c2cccc(C(F)(F)F)c2)CC1` (stereo not drawn), the Potency entry is “inactive”.

For `O=C(COC(=O)CCCN1C(=O)c2cccc3cccc(c23)C1=O)NC1CCS(=O)(=O)C1` (stereo not drawn), the Potency entry was “inactive”.

For `CC(=O)NC12CC3CC(C1)CC(C(=O)N1CCN(S(=O)(=O)c4cccs4)CC1)(C3)C2`, the Potency result was “inactive”.

On to `CCC(=O)NC(=Nc1nc2ccccc2s1)NC(=O)CC`, for which the Potency is 1.26 µM (active).

Regarding `O=C(CCNS(=O)(=O)c1ccc(Br)cc1)NCC1CCCO1` (stereo not drawn), the Potency entry was “inactive”.

For the molecule `O=C(c1cc(-c2ccc(O)cc2)on1)N1CCOCC1`, the Potency was 0.891 µM (active).

With `CCOc1ccc(NC(=S)N2CCC(NC(=O)c3ccccc3)CC2)cc1`, the Potency entry is “inactive”.

In the case of `Cc1cccc(NC(=O)CN2CCN(CC(=O)NCC3(N4CCCCC4)CCCCC3)CC2)c1C`, the Potency result is “inactive”.

Consider `O=C(Nc1ccc2c(c1)OCCO2)c1ccoc1`, for which the Potency result was “inactive”.

With `O=C(NCCOc1ccccc1)c1ccccc1`, the Potency was 0.631 µM (active).

Regarding `Cc1cc2c(=O)n(C)c(SCC(=O)c3cc4ccccc4o3)nc2s1`, the Potency result was “inactive”.

Regarding `C[C@H](OC(=O)n1ccnc1)[C@@H]1O[C@@]2(C)CCC[C@@H]1O2`, the Potency result is “inactive”.

Turning to `COc1cc(/C=N/O)ccc1OCc1ccc([N+](=O)[O-])cc1`, the Potency was 2.51 µM (active).

For the molecule `CC1(C(=O)OCC(=O)Nc2ncc(Cl)cc2Cl)CC1(Cl)Cl` (stereo not drawn), the Potency entry was “inactive”.

Consider `COc1ccc2[nH]cc(CCN3C(=O)c4ccc(C(=O)O)cc4C3=O)c2c1`, for which the Potency is 3.55 µM (active).

Turning to `CCc1ccc(NC(=O)N2CCc3ccccc3C2)cc1`, the Potency was 2.24 µM (active).

Consider `COc1cccc(NC(=O)CN(C)CC(=O)c2c(N)n(Cc3ccccc3)c(=O)n(C)c2=O)c1`, for which the Potency result is “inactive”.

As to `COC(=O)c1ccc(N2CCOCC2)c(NC(=O)c2ccc3c(c2)OCCO3)c1`, the Potency result was “inactive”.

`N#Cc1ccc(C(=O)OCC(=O)NC(=O)NC2CCCCC2)cc1`: the Potency entry is “inactive”.

Regarding `COc1ccc(-c2c(-c3cc(OC)cc(OC)c3)n(C)c3ccc(-c4ccn[nH]4)cc23)cc1`, the Potency result was “inactive”.

For `COc1ccc(C2Nc3ccccc3C(=O)N2c2ccc(Cl)cc2)cc1Cn1cc([N+](=O)[O-])cn1` (stereo not drawn), the Potency was 3.98 µM (active).

On to `COc1ccc(OC)c(-c2csc(NC(=O)COC(=O)C3CC3)n2)c1`, for which the Potency result was “inactive”.

As for `COCCn1c(C)cc(C(=O)CSc2nnc(C3CC3)n2C2CC2)c1C`, the Potency result is “inactive”.

For `CO[C@H]1[C@@H]2C=CO[C@@H](O[C@H]3O[C@@H](CO)[C@H](O)[C@@H](O)[C@@H]3O)[C@@H]2[C@@]2(CO)O[C@@H]12`, the Potency entry is “inactive”.

Take `O=C(NCCCN1CCOCC1)c1cc(-c2cccc(O)c2)on1`: the Potency entry was “inactive”.

For `COc1cc(F)c(C2=CC(=O)CC(C)(C)C2)cc1F`, the Potency result was “inactive”.

Turning to `Cc1ccc(S(=O)(=O)NCCNC(C)c2ccc(Br)cc2)cc1` (stereo not drawn), the Potency result is “inactive”.

Turning to `COC(=O)Cc1ccc(OC(=O)C2CCN(S(=O)(=O)c3ccc(OC)c(OC)c3)CC2)cc1`, the Potency result was “inactive”.

`C=CCN1CCN(C(=O)CCCc2ccccc2)CC1`: the Potency is 0.316 µM (active).

Regarding `COc1ccc(CN2CCN(C(=O)c3cc(C4CC4)nn3-c3ccccc3)CC2)cc1F`, the Potency result was “inactive”.

The values are drawn from PubChem BioAssay AID485313 (National Center for Advancing Translational Sciences (NCATS), 2010).
